Assay results: PubChem BioAssay (NCI)
About 83,000 compounds went through this panel and 20% of them were active in at least one assay; those are over-represented in the sample as a whole.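 Assay: single dose, 48 h. Readout: percent growth (0 = no net growth; negative = cell death). Active: <10.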 A number with no mark means an inactive call. Active and inactive are the calls of the source.

Legend:
Assay in all cases: NCI-60 one-dose screen, 48 h (100 = growth as untreated, 0 = no growth, -100 = all killed)
Conditions in all cases: 10 µM unless noted
SK-MEL-2 melanoma = system: SK-MEL-2 melanoma
SN12C renal = system: SN12C renal
UO-31 renal = system: UO-31 renal
ACHN renal = system: ACHN renal
A498 renal = system: A498 renal
CCRF-CEM leukemia = system: CCRF-CEM leukemia
MOLT-4 leukemia = system: MOLT-4 leukemia
CAKI-1 renal = system: CAKI-1 renal
TK-10 renal = system: TK-10 renal
EKVX NSCLC = system: EKVX NSCLC

SMILES | growth (SK-MEL-2 melanoma) | growth (SN12C renal) | growth (UO-31 renal) | growth (ACHN renal) | growth (A498 renal) | growth (CCRF-CEM leukemia) | growth (MOLT-4 leukemia) | growth (CAKI-1 renal) | growth (TK-10 renal) | growth (EKVX NSCLC)
CC(C)=CCC/C(C)=C/CC/C(C)=C/CC/C(C)=C/CSC[C@H](NC(=O)CCCCCN1CCN(C)CC1)C(=O)NC1CCCCC1 | 97.6% | 97.7% | 67.3% | 83.4% | 92.9% | 17.4% | 45.2% | – | – | –
O=S(=O)(NCCNc1cc(-c2cn(-c3ccccc3)nc2-c2cccc(O)c2)ccn1)c1ccc(Cl)cc1 | 34.9% | 39.4% | 23% | 28.5% | 34.9% | 9.05% (active) | 8.1% (active) | 41% | – | –
COc1ccc(C(=O)/C=C/c2cc(-c3cc(OC)c(OC)c(OC)c3)n[nH]2)cc1OC | 22.6% | 5.5% (active) | -84.8% (active) | -86.2% (active) | 4.21% (active) | -18.6% (active) | -1.18% (active) | -67% (active) | – | –
CC1=NN(c2ccc(S(=O)(=O)O)cc2Cl)C(=O)C1 | 112% | – | 89.2% | 105% | 102% | 99.1% | 123% | 85.1% | 101% | –
O=C1C(Cl)=C(Nc2ccc(S(=O)(=O)c3ccc(NC4=C(Cl)C(=O)c5ccccc5C4=O)cc3)cc2)C(=O)c2ccccc21 | – | 56.2% | -62.4% (active) | -7.78% (active) | 66.2% | 21.1% | 19% | -21.3% (active) | -58.7% (active) | 59.1%
C#Cc1cc2c(N)c(C(=O)c3cc(OC)c(OC)c(OC)c3)[nH]c2cc1OC | 15.6% | 67.9% | 35.7% | – | -19.1% (active) | 16% | 32% | – | 58.6% | –
COc1ccc2nc(-c3cc(-c4cc(OC)c(OC)c(OC)c4)n[nH]3)[nH]c2c1 | -29.9% (active) | 21% | -1.85% (active) | 21.5% | 15.5% | – | – | 26.8% | – | –
CC(C)=CCC/C(C)=C/CC/C(C)=C/CSC[C@H](NC(=O)CCCCCN1CCN(C)CC1)C(=O)NC1CCCCCC1 | 88.2% | – | 56% | 66% | 77.3% | 19.9% | 38.4% | – | 94.2% | –
Clc1ccc(Cn2cc(-c3nc4ccc(Br)nc4n3Cc3ccc(Cl)cc3)c3cccnc32)cc1 | 89.2% | – | 51.7% | 75% | 76.4% | 78.6% | 59.3% | 82% | 112% | –
C[N+](C)(CCCCCC[N+](C)(C)C1c2ccccc2-c2ccccc21)C1c2ccccc2-c2ccccc21 | 95.8% | 108% | 89% | – | – | 106% | 90.1% | – | 112% | –
CC(C)(C)CC(C)(C)c1ccc(OCCOCC[N+](C)(C)CC(=O)[O-])cc1 | 117% | – | 98.5% | 111% | 104% | – | 94.2% | – | 109% | –
COC(=O)[C@]12CC[C@@H](C)[C@H](C)[C@@H]1C1=CC(=O)[C@@H]3[C@@]4(C)C[C@@H](O)[C@H](O)[C@@]5(C)COC(=C45)C[C@@]3(C)[C@]1(C)CC2 | – | 55% | 65.8% | 69.5% | 37.5% | 59.7% | 24.6% | 71.1% | 83.3% | 75.8%
Cc1cc(C=O)c(C)c2c1[nH]c1ccccc12 | 75.6% | – | 74.3% | 88.4% | -84.1% (active) | 83.5% | 86.1% | – | 78% | –
COc1ccc2nc(-c3c(-c4ccccc4)nc4ncccn34)[nH]c2c1 | 113% | – | 108% | 90.4% | 86.6% | – | – | 103% | 109% | –
Nc1nc2c3ccncc3cc(-c3cccc(Cl)c3)c2c2cnccc12 | – | 36.4% | 29.7% | 26.6% | -12% (active) | 20% | 3.17% (active) | 29.1% | 32.3% | 62.2%
c1ccc2c(-c3nc(-c4c[nH]c5ncccc45)cs3)c[nH]c2c1 | 102% | 76.7% | 52.5% | – | 91.8% | 75.4% | 85.6% | 98.7% | 120% | –
COc1ccc(O)c(-c2cc(-c3ccc(Cl)cc3)c(C#N)c(=O)[nH]2)c1 | – | 77% | 55% | 78.1% | 79.6% | 37.2% | 57.8% | 73.3% | 87.3% | 105%
COc1ccc2c(c1)C/C(=C\c1cc(-c3cc(OC)c(OC)c(OC)c3)n[nH]1)C2=O | 94.7% | 92.8% | 76.6% | 81.7% | 87.4% | – | – | 84.3% | – | –
COc1ccc(C2c3ccccc3NC(=O)N2C2CCN(C)CC2)c(OC)c1 (stereo unspecified) | 108% | 95.6% | 89.7% | – | 102% | 106% | 99.5% | 102% | 98.1% | –
CCCCCCCC(=O)SCC/C=C/[C@@H]1CC(=O)NCc2cccc(n2)CN(Cc2ccc(Cl)cc2)CC(=O)N[C@@H](C(C)C)C(=O)O1 | – | 21.6% | -5.27% (active) | -15.5% (active) | -54% (active) | 7.54% (active) | 3.43% (active) | -7.97% (active) | -6.26% (active) | 32.5%
Oc1cccc2oc(=S)[nH]c12 | – | 98.6% | 72.9% | 99.7% | 94.8% | – | 99.5% | 120% | – | 111%
Cc1[c-]onc1C.Cc1[c-]onc1C.[Ag].[Ag].[NH-]S(=O)(=O)c1ccc(N=Nc2cc(N=Nc3ccc(S([NH-])(=O)=O)cc3)c3c(NC(=O)C(Cl)Cl)cccc3c2OC(=O)C(Cl)Cl)cc1 | – | 94.1% | 71.4% | 58% | 98.6% | 11% | 81.8% | 68.5% | 133% | –
Cc1ccc2[nH]cc(-c3nc(-c4cn(C)c5ncccc45)cs3)c2c1 | – | 87.8% | – | 79.6% | 72.2% | 58.5% | 53.3% | 77.9% | 95% | –
CC(C)(C)c1ccc(OP(=S)(N/N=C/c2ccccc2O)Oc2ccc(C(C)(C)C)cc2)cc1 | – | 72.6% | 61% | 87.7% | 89.9% | 68.6% | 43.7% | 62.7% | 74.4% | –
NC(Cc1ccc(O)cc1)C(=O)N/N=C/c1ccccc1O (stereo unspecified) | – | 114% | 74.6% | 116% | 103% | 81.2% | 75.6% | 107% | 98% | –
Cc1ccc(-c2ccc(Nc3ccccc3)nn2)cc1S(N)(=O)=O | – | 90.1% | 107% | 91.6% | 89.2% | – | 62.2% | 80.9% | 142% | –
C#CCN=C[C@]12CC[C@@H](C(=C)C)[C@@H]1[C@H]1CC[C@@H]3[C@@]4(C)CCC(=O)C(C)(C)[C@@H]4CC[C@@]3(C)[C@]1(C)CC2 | – | 55.1% | -78.2% (active) | 75.7% | 91.9% | 61.3% | 42.6% | 45% | 104% | 68.3%
Cc1csc(Nc2nc(-c3cccc(Br)c3)nc(C(Cl)(Cl)Cl)n2)n1 | – | 78.5% | 49.4% | 0.817% (active) | 31.5% | 91.4% | 80.7% | 21.6% | 49.9% | –
O=C1Nc2ccccc2/C1=C/c1cn(CCCn2c3ccccc3c(=O)c3ccccc32)c2ccccc12 | – | 92% | 44.6% | 89% | 112% | 98.4% | 77.7% | – | 140% | 60.3%
